Assay results reported in PMC11006913.
Residue numbers refer to the chain shown, from its start.

How the values were obtained:
Test in all cases: PBM; 200 nM protein, PBS
Conditions in all cases: dsDNA, one strand shown
PAX4 [1] = target: T1, PAX4 (Homo sapiens, UniProt O43316 9-242, R200K)
T1 sequence: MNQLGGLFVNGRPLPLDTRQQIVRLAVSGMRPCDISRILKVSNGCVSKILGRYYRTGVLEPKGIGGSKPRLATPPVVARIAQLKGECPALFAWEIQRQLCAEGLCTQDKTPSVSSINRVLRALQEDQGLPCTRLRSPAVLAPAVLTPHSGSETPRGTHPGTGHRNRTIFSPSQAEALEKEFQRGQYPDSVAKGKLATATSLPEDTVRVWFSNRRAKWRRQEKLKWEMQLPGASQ

PAX4 [2] = target: T2, PAX4 (Homo sapiens, UniProt O43316 9-242)
T2 sequence: T1 sequence with K192R

NKX2-6 [3] = target: T3, NKX2-6 (Homo sapiens, UniProt A6NCS4 118-204)
T3 sequence: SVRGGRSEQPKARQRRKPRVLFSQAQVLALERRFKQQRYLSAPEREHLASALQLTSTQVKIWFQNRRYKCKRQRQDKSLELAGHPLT

PAX4 [4] = target: T4, PAX4 (Homo sapiens, UniProt O43316 9-242, R200Q)
T4 sequence: T1 sequence with K192Q

PAX4 [5] = target: T5, PAX4 (Homo sapiens, UniProt O43316 9-242, F177V)
T5 sequence: T1 sequence with F169V, K192R

PAX4 [6] = target: T6, PAX4 (Homo sapiens, UniProt O43316 9-242, F177Y)
T6 sequence: T1 sequence with F169Y, K192R

NKX2-6 [7] = target: T7, NKX2-6 (Homo sapiens, UniProt A6NCS4 118-204, F151L)
T7 sequence: T3 sequence with F34L

PAX4 [8] = target: T8, PAX4 (Homo sapiens, UniProt O43316 9-242, R227W)
T8 sequence: T1 sequence with K192R, R219W

ALX3 [9] = target: ALX3 (Homo sapiens, UniProt O95076 139-225, N203Q)
ALX3 (Homo sapiens, UniProt O95076 139-225, N203Q), sequence (O95076 139-225 N203Q): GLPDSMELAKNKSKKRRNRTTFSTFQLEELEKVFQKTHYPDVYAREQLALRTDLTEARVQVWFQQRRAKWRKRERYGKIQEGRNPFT

ALX3 [10] = target: ALX3 (Homo sapiens, UniProt O95076 139-225)
ALX3 (Homo sapiens, UniProt O95076 139-225), sequence (O95076 139-225): as the sequence (O95076 139-225 N203Q) above, with Q65N counted along it

ALX3 [11] = target: ALX3 (Homo sapiens, UniProt O95076 139-225, L168Q)
ALX3 (Homo sapiens, UniProt O95076 139-225, L168Q), sequence (O95076 139-225 L168Q): as the sequence (O95076 139-225 N203Q) above, with L30Q, Q65N counted along it

ALX3 [12] = target: ALX3 (Homo sapiens, UniProt O95076 139-225, L168V)
ALX3 (Homo sapiens, UniProt O95076 139-225, L168V), sequence (O95076 139-225 L168V): as the sequence (O95076 139-225 N203Q) above, with L30V, Q65N counted along it

ALX3 [13] = target: ALX3 (Homo sapiens, UniProt O95076 139-225, N203S)
ALX3 (Homo sapiens, UniProt O95076 139-225, N203S), sequence (O95076 139-225 N203S): as the sequence (O95076 139-225 N203Q) above, with Q65S counted along it

NKX2-6 [14] = target: T9, NKX2-6 (Homo sapiens, UniProt A6NCS4 118-204, R150C)
T9 sequence: T3 sequence with R33C

MSX2 [15] = target: MSX2 (Homo sapiens, UniProt P35548 130-214, R199I)
MSX2 (Homo sapiens, UniProt P35548 130-214, R199I), sequence (P35548 130-214 R199I): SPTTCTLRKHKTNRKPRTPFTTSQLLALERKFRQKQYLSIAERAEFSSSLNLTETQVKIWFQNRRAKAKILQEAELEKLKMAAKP

MSX2 [16] = target: MSX2 (Homo sapiens, UniProt P35548 130-214)
MSX2 (Homo sapiens, UniProt P35548 130-214), sequence (P35548 130-214): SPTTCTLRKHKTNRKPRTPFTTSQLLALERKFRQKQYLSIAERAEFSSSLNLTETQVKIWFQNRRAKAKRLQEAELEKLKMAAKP

MSX2 [17] = target: MSX2 (Homo sapiens, UniProt P35548 130-214, F161Y)
MSX2 (Homo sapiens, UniProt P35548 130-214, F161Y), sequence (P35548 130-214 F161Y): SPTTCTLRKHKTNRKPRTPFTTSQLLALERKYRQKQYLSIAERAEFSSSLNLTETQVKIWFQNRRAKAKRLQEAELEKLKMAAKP

PITX2 = PITX2 (Homo sapiens, UniProt Q99697 72-157)
PROP1 [18] = target: PROP1 (Homo sapiens, UniProt O75360 56-141)
PROP1 (Homo sapiens, UniProt O75360 56-141), sequence (O75360 56-141): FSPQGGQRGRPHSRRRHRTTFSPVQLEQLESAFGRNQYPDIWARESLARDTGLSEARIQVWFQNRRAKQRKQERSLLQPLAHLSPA

PROP1 [19] = target: PROP1 (Homo sapiens, UniProt O75360 56-141, R99H)
PROP1 (Homo sapiens, UniProt O75360 56-141, R99H), sequence (O75360 56-141 R99H): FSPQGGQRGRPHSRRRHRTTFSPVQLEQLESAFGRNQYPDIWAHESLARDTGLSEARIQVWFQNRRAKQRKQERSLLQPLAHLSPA

PROP1 [20] = target: PROP1 (Homo sapiens, UniProt O75360 56-141, F88S)
PROP1 (Homo sapiens, UniProt O75360 56-141, F88S), sequence (O75360 56-141 F88S): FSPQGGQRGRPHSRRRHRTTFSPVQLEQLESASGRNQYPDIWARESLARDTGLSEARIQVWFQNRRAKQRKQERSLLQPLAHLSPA

Sequence: CGTCCCCC
- binding signal (PAX4 [1]): 9.1 upbm affinity estimate (log intensity, higher = more binding, comparable within an allelic series)
- binding signal (PAX4 [2]): 9.14 upbm affinity estimate (log intensity, higher = more binding, comparable within an allelic series)
- binding signal (NKX2-6 [3]): 9.4 upbm affinity estimate (log intensity, higher = more binding, comparable within an allelic series)
- binding signal (PAX4 [4]): 9.11 upbm affinity estimate (log intensity, higher = more binding, comparable within an allelic series)
- binding signal (PAX4 [5]): 9.08 upbm affinity estimate (log intensity, higher = more binding, comparable within an allelic series)
- binding signal (PAX4 [6]): 9.19 upbm affinity estimate (log intensity, higher = more binding, comparable within an allelic series)
- binding signal (NKX2-6 [7]): 9.03 upbm affinity estimate (log intensity, higher = more binding, comparable within an allelic series)
- binding signal (PAX4 [8]): 9.21 upbm affinity estimate (log intensity, higher = more binding, comparable within an allelic series)

Sequence: CGGCTGAG
- binding signal (PAX4 [1]): 9.44 upbm affinity estimate (log intensity, higher = more binding, comparable within an allelic series)
- binding signal (PAX4 [2]): 9.36 upbm affinity estimate (log intensity, higher = more binding, comparable within an allelic series)
- binding signal (ALX3 [9]): 7.73 upbm affinity estimate (log intensity, higher = more binding, comparable within an allelic series)
- binding signal (PAX4 [4]): 9.42 upbm affinity estimate (log intensity, higher = more binding, comparable within an allelic series)
- binding signal (PAX4 [5]): 9.34 upbm affinity estimate (log intensity, higher = more binding, comparable within an allelic series)
- binding signal (ALX3 [10]): 7.82 upbm affinity estimate (log intensity, higher = more binding, comparable within an allelic series)
- binding signal (PAX4 [6]): 9.23 upbm affinity estimate (log intensity, higher = more binding, comparable within an allelic series)
- binding signal (ALX3 [11]): 7.79 upbm affinity estimate (log intensity, higher = more binding, comparable within an allelic series)
- binding signal (ALX3 [12]): 7.77 upbm affinity estimate (log intensity, higher = more binding, comparable within an allelic series)
- binding signal (PAX4 [8]): 9.35 upbm affinity estimate (log intensity, higher = more binding, comparable within an allelic series)
- binding signal (ALX3 [13]): 7.7 upbm affinity estimate (log intensity, higher = more binding, comparable within an allelic series)

Sequence: GCCCGGCA
- binding signal (PAX4 [1]): 9.23 upbm affinity estimate (log intensity, higher = more binding, comparable within an allelic series)
- binding signal (PAX4 [2]): 9.34 upbm affinity estimate (log intensity, higher = more binding, comparable within an allelic series)
- binding signal (NKX2-6 [14]): 9.33 upbm affinity estimate (log intensity, higher = more binding, comparable within an allelic series)
- binding signal (PAX4 [4]): 9.28 upbm affinity estimate (log intensity, higher = more binding, comparable within an allelic series)
- binding signal (PAX4 [5]): 9.09 upbm affinity estimate (log intensity, higher = more binding, comparable within an allelic series)
- binding signal (PAX4 [6]): 9.13 upbm affinity estimate (log intensity, higher = more binding, comparable within an allelic series)
- binding signal (PAX4 [8]): 9.21 upbm affinity estimate (log intensity, higher = more binding, comparable within an allelic series)

Sequence: CCGGGGGA
- binding signal (PAX4 [1]): 9.19 upbm affinity estimate (log intensity, higher = more binding, comparable within an allelic series)
- binding signal (PAX4 [2]): 9.35 upbm affinity estimate (log intensity, higher = more binding, comparable within an allelic series)
- binding signal (MSX2 [15]): 9.52 upbm affinity estimate (log intensity, higher = more binding, comparable within an allelic series)
- binding signal (PAX4 [4]): 9.16 upbm affinity estimate (log intensity, higher = more binding, comparable within an allelic series)
- binding signal (PAX4 [5]): 9.14 upbm affinity estimate (log intensity, higher = more binding, comparable within an allelic series)
- binding signal (MSX2 [16]): 9.61 upbm affinity estimate (log intensity, higher = more binding, comparable within an allelic series)
- binding signal (PAX4 [6]): 9.09 upbm affinity estimate (log intensity, higher = more binding, comparable within an allelic series)
- binding signal (MSX2 [17]): 9.5 upbm affinity estimate (log intensity, higher = more binding, comparable within an allelic series)
- binding signal (PAX4 [8]): 9.22 upbm affinity estimate (log intensity, higher = more binding, comparable within an allelic series)

Sequence: AGTGATTA
- binding signal (PAX4 [1]): 11.1 upbm affinity estimate (log intensity, higher = more binding, comparable within an allelic series)
- binding signal (PAX4 [2]): 11.4 upbm affinity estimate (log intensity, higher = more binding, comparable within an allelic series)
- binding signal (PAX4 [4]): 11.1 upbm affinity estimate (log intensity, higher = more binding, comparable within an allelic series)
- binding signal (PAX4 [5]): 10.3 upbm affinity estimate (log intensity, higher = more binding, comparable within an allelic series)

Sequence: GCGCCACC
- binding signal (PAX4 [1]): 9.38 upbm affinity estimate (log intensity, higher = more binding, comparable within an allelic series)
- binding signal (PAX4 [2]): 9.4 upbm affinity estimate (log intensity, higher = more binding, comparable within an allelic series)
- binding signal (PAX4 [4]): 9.4 upbm affinity estimate (log intensity, higher = more binding, comparable within an allelic series)
- binding signal (PITX2): 7.93 upbm affinity estimate (log intensity, higher = more binding, comparable within an allelic series)
- binding signal (PAX4 [5]): 9.23 upbm affinity estimate (log intensity, higher = more binding, comparable within an allelic series)
- binding signal (PAX4 [6]): 9.26 upbm affinity estimate (log intensity, higher = more binding, comparable within an allelic series)
- binding signal (PAX4 [8]): 9.32 upbm affinity estimate (log intensity, higher = more binding, comparable within an allelic series)

Sequence: CCCCGGAG
- binding signal (PAX4 [1]): 9.33 upbm affinity estimate (log intensity, higher = more binding, comparable within an allelic series)
- binding signal (PAX4 [2]): 9.37 upbm affinity estimate (log intensity, higher = more binding, comparable within an allelic series)
- binding signal (NKX2-6 [14]): 9.25 upbm affinity estimate (log intensity, higher = more binding, comparable within an allelic series)
- binding signal (PAX4 [4]): 9.35 upbm affinity estimate (log intensity, higher = more binding, comparable within an allelic series)
- binding signal (PAX4 [5]): 9.22 upbm affinity estimate (log intensity, higher = more binding, comparable within an allelic series)
- binding signal (PAX4 [6]): 9.27 upbm affinity estimate (log intensity, higher = more binding, comparable within an allelic series)
- binding signal (PAX4 [8]): 9.32 upbm affinity estimate (log intensity, higher = more binding, comparable within an allelic series)

Sequence: CCGTCCGA
- binding signal (PAX4 [1]): 9.27 upbm affinity estimate (log intensity, higher = more binding, comparable within an allelic series)
- binding signal (PAX4 [2]): 9.39 upbm affinity estimate (log intensity, higher = more binding, comparable within an allelic series)
- binding signal (PAX4 [4]): 9.28 upbm affinity estimate (log intensity, higher = more binding, comparable within an allelic series)
- binding signal (PAX4 [5]): 9.26 upbm affinity estimate (log intensity, higher = more binding, comparable within an allelic series)
- binding signal (PAX4 [6]): 9.27 upbm affinity estimate (log intensity, higher = more binding, comparable within an allelic series)
- binding signal (PROP1 [18]): 6.64 upbm affinity estimate (log intensity, higher = more binding, comparable within an allelic series)
- binding signal (PROP1 [19]): 6.59 upbm affinity estimate (log intensity, higher = more binding, comparable within an allelic series)
- binding signal (PROP1 [20]): 6.67 upbm affinity estimate (log intensity, higher = more binding, comparable within an allelic series)
- binding signal (PAX4 [8]): 9.25 upbm affinity estimate (log intensity, higher = more binding, comparable within an allelic series)
